The record followed here is PubChem BioAssay (NCI).

Each structure is given as a SMILES string. About 83,000 compounds went through this panel and 20% of them were active in at least one assay; those are over-represented in the sample as a whole.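 48-hour exposure, single concentration, 96-well plates; percent growth endpoint where 0 means no net growth. Active: below 10.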 Unmarked numbers belong to inactive results. Active and inactive are the calls of the source.

Among the test systems are HCT-15 colon; HT29 colon; SNB-75 CNS; SNB-19 CNS; U251 CNS; PC-3 prostate; SK-MEL-5 melanoma; UACC-62 melanoma; LOX IMVI melanoma; SK-MEL-28 melanoma.
Assay in all cases: NCI-60 one-dose screen, 48 h (100 = growth as untreated, 0 = no growth, -100 = all killed)

Take `COc1ccc(NC(=O)CSc2nnc(-c3ccc(-c4nc5ccc(Cl)cc5[nH]4)cc3)o2)cc1`: the growth in the experiment on HCT-15 colon (10 µM unless noted) was 41.9%; with HT29 colon (10 µM unless noted), 47.8%; in the experiment on SNB-75 CNS (10 µM unless noted), 5.21% (active); in the experiment on SNB-19 CNS (10 µM unless noted), -29.2% (active); in the experiment on U251 CNS (10 µM unless noted) it was -58% (active); in the experiment on PC-3 prostate (10 µM unless noted) it was -20.7% (active). Besides, the growth in the experiment on SK-MEL-5 melanoma (10 µM unless noted) is 7% (active); in the experiment with UACC-62 melanoma (10 µM unless noted), -32.6% (active); in the experiment with LOX IMVI melanoma (10 µM unless noted), -33.3% (active).

Consider `OC(c1ccccc1)(c1ccccc1)C1CCN(c2ccc3nnc(Cl)n3n2)CC1`, for which the growth with HCT-15 colon (10 µM unless noted) is 18.1%; in the experiment with HT29 colon (10 µM unless noted), 26.8%; in the experiment with SNB-75 CNS (10 µM unless noted) it was 61.3%; in the experiment with SNB-19 CNS (10 µM unless noted), 63.3%; in the experiment with U251 CNS (10 µM unless noted) it was 45.9%; with PC-3 prostate (10 µM unless noted), 16.2%. Besides, the growth was -84.6% (active) in the experiment on SK-MEL-5 melanoma (10 µM unless noted), 54.5% in the experiment on UACC-62 melanoma (10 µM unless noted) and 38.3% with LOX IMVI melanoma (10 µM unless noted).

As for `CS(=O)(=O)Nc1cc(-c2ccc3ncnc(Nc4ccc(OCc5cccnc5)c(Cl)c4)c3c2)cnc1Cl`, the growth in the experiment on HCT-15 colon (10 µM unless noted) was 13.1%; in the experiment on HT29 colon (10 µM unless noted) it was 5.66% (active); with SNB-75 CNS (10 µM unless noted), 10.7%; with SNB-19 CNS (10 µM unless noted) it was -0.382% (active); with U251 CNS (10 µM unless noted) it was -34.2% (active); in the experiment on PC-3 prostate (10 µM unless noted), 3.42% (active). The growth with SK-MEL-5 melanoma (10 µM unless noted) is -94.5% (active); in the experiment on UACC-62 melanoma (10 µM unless noted) it was -64.3% (active); in the experiment on LOX IMVI melanoma (10 µM unless noted), -64.2% (active).

For `CC/C(=C(/c1ccc(O)cc1)c1ccc(OCCN(C)C(=O)COCCOCCNC(=O)Cc2ccc3c(c2)CN([C@@H]2CCC(=O)NC2=O)C3=O)cc1)c1ccccc1`, the growth with HCT-15 colon (1 µM) is 107%; in the experiment with HCT-15 colon (10 µM), 105%; with HT29 colon (1 µM), 102%; with HT29 colon (10 µM), 83%; in the experiment with SNB-75 CNS (1 µM) it was 59.6%; with SNB-75 CNS (10 µM), 22.7%. In addition, the growth in the experiment with SNB-19 CNS (1 µM) is 79.5%; with SNB-19 CNS (10 µM), 47.5%; in the experiment on U251 CNS (1 µM) it was 91.9%; in the experiment on U251 CNS (10 µM) it was 88.7%; in the experiment with PC-3 prostate (1 µM), 52.8%; with PC-3 prostate (10 µM) it was 24.4%. The growth in the experiment with SK-MEL-5 melanoma (1 µM) is 96.3%; in the experiment on SK-MEL-5 melanoma (10 µM), 65.8%; in the experiment on UACC-62 melanoma (1 µM), 95.6%; with UACC-62 melanoma (10 µM), 88.2%; with LOX IMVI melanoma (1 µM), 95.1%; in the experiment with LOX IMVI melanoma (10 µM), 92.1%. The growth is 98.3% in the experiment on SK-MEL-28 melanoma (1 µM) and 74.3% in the experiment on SK-MEL-28 melanoma (10 µM).

`FC(F)(F)c1cc2c(Cl)ncnc2n1CCC1CCOCC1`: the growth in the experiment with HCT-15 colon (10 µM unless noted) was -37.7% (active); in the experiment on HT29 colon (10 µM unless noted) it was 48.5%; in the experiment on SNB-75 CNS (10 µM unless noted) it was -91.1% (active); in the experiment on SNB-19 CNS (10 µM unless noted), -99% (active); in the experiment on U251 CNS (10 µM unless noted), -14.4% (active); with PC-3 prostate (10 µM unless noted), 2.75% (active). Further, the figures for the growth in the experiment with SK-MEL-5 melanoma (10 µM unless noted), in the experiment on UACC-62 melanoma (10 µM unless noted) and in the experiment on LOX IMVI melanoma (10 µM unless noted) were -83.7% (active), -34.5% (active) and -97% (active), respectively.

Regarding `CC(C)(C)C(=O)C1CC(C#N)=C2C=Cc3c(ccc4ccccc34)N21` (stereo not given), the growth is 88.3% with HCT-15 colon (10 µM unless noted); 90.4% in the experiment on HT29 colon (10 µM unless noted); -5.13% (active) with SNB-75 CNS (10 µM unless noted); 60.1% with SNB-19 CNS (10 µM unless noted); 75.2% with U251 CNS (10 µM unless noted); 80% in the experiment on PC-3 prostate (10 µM unless noted). Moreover, the growth with SK-MEL-5 melanoma (10 µM unless noted) was 91.1%; in the experiment on UACC-62 melanoma (10 µM unless noted), 91.1%; with LOX IMVI melanoma (10 µM unless noted), 95.5%.

Turning to `O=C1/C(=C/c2cnc(-c3ccccc3)s2)SC(=S)N1Cc1ccc2c(c1)OCO2`, the growth with HCT-15 colon (10 µM unless noted) was 81.2%; in the experiment with HT29 colon (10 µM unless noted) it was 111%; in the experiment with SNB-75 CNS (10 µM unless noted) it was -30.1% (active); in the experiment on SNB-19 CNS (10 µM unless noted), 16.7%; in the experiment with U251 CNS (10 µM unless noted), 42%; in the experiment on PC-3 prostate (10 µM unless noted), 97.9%. Besides, the values for the growth with SK-MEL-5 melanoma (10 µM unless noted), with UACC-62 melanoma (10 µM unless noted) and in the experiment with LOX IMVI melanoma (10 µM unless noted) were 96.9%, 61.5% and 66.6%, respectively.

`Fc1ccc(N2CC(Cn3c(C(F)(F)F)cc4c(Cl)ncnc43)C2)c(F)c1`: the growth was -76.5% (active) in the experiment with HCT-15 colon (10 µM unless noted); -59.4% (active) in the experiment on HT29 colon (10 µM unless noted); 24.6% in the experiment with SNB-75 CNS (10 µM unless noted); -39.1% (active) in the experiment with SNB-19 CNS (10 µM unless noted); -26.6% (active) with U251 CNS (10 µM unless noted); 0.119% (active) in the experiment with PC-3 prostate (10 µM unless noted). The growth in the experiment with SK-MEL-5 melanoma (10 µM unless noted) was 88.9%; with UACC-62 melanoma (10 µM unless noted), 6.55% (active); in the experiment with LOX IMVI melanoma (10 µM unless noted), -93.6% (active).

`CNS(=O)(=O)N1CCc2c(Br)c3c(c(OC)c2C1CCc1ccccc1)OCO3` (stereo not given): the growth was 2.11% (active) in the experiment on HCT-15 colon (10 µM unless noted); -25.4% (active) with HT29 colon (10 µM unless noted); -38.4% (active) in the experiment on SNB-75 CNS (10 µM unless noted); 4.35% (active) in the experiment on SNB-19 CNS (10 µM unless noted); -63.6% (active) in the experiment on U251 CNS (10 µM unless noted); 4.03% (active) with PC-3 prostate (10 µM unless noted). Also, the values for the growth in the experiment on SK-MEL-5 melanoma (10 µM unless noted), in the experiment with UACC-62 melanoma (10 µM unless noted) and in the experiment with LOX IMVI melanoma (10 µM unless noted) were -100% (active), -78.7% (active) and -95.1% (active), respectively.

For `CC[C@]12C=CCN3CC[C@]4(C(=C(C(=O)OC)C1)Nc1cc(OC)c([C@@H]5[C@H]6O[C@H]6[C@@]6(CC)CC(C(=O)OC)=C7Nc8cc(O)ccc8[C@@]78CCN5[C@@H]68)cc14)[C@@H]32`, the growth in the experiment with HCT-15 colon (10 µM unless noted) was -77.2% (active); with HT29 colon (10 µM unless noted), -27.1% (active); in the experiment with SNB-75 CNS (10 µM unless noted), 27.3%; in the experiment on SNB-19 CNS (10 µM unless noted), 21.6%; in the experiment with U251 CNS (10 µM unless noted), -38.2% (active); with PC-3 prostate (10 µM unless noted), 13.5%. Also, the growth with SK-MEL-5 melanoma (10 µM unless noted) was -96.1% (active); in the experiment with UACC-62 melanoma (10 µM unless noted), -71.9% (active); in the experiment on LOX IMVI melanoma (10 µM unless noted), -94.5% (active).

Regarding `COc1ccc(-c2nc3ccc(-c4nnc(SCc5ccccc5)o4)cc3[nH]2)cc1`, the growth with HCT-15 colon (10 µM unless noted) was -17.4% (active); in the experiment on HT29 colon (10 µM unless noted), 9.58% (active); in the experiment on SNB-75 CNS (10 µM unless noted), -82.8% (active); in the experiment with SNB-19 CNS (10 µM unless noted) it was 2.92% (active); with U251 CNS (10 µM unless noted), -77.1% (active); in the experiment on PC-3 prostate (10 µM unless noted) it was 20.1%. In addition, the growth in the experiment on SK-MEL-5 melanoma (10 µM unless noted) was -21.7% (active); in the experiment with UACC-62 melanoma (10 µM unless noted) it was -72.3% (active); in the experiment on LOX IMVI melanoma (10 µM unless noted), -96.6% (active).

For `CC/C(=C(\c1ccc(O)cc1)c1ccc(OCCNC)cc1)c1ccccc1`, the growth in the experiment on HCT-15 colon (1 µM) was 107%; in the experiment on HCT-15 colon (10 µM), 69.8%; in the experiment with HT29 colon (1 µM) it was 98.7%; in the experiment on HT29 colon (10 µM), 55.6%; in the experiment with SNB-75 CNS (1 µM) it was 110%; with SNB-75 CNS (10 µM), 62.7%. The growth in the experiment with SNB-19 CNS (1 µM) was 94.6%; with SNB-19 CNS (10 µM) it was 98.6%; with U251 CNS (1 µM), 98.6%; in the experiment with U251 CNS (10 µM), 57.4%; with PC-3 prostate (1 µM), 101%; in the experiment on PC-3 prostate (10 µM) it was 83%. In addition, the growth is 97.1% in the experiment on SK-MEL-5 melanoma (1 µM); 89.2% in the experiment with SK-MEL-5 melanoma (10 µM); 91.6% in the experiment on UACC-62 melanoma (1 µM); 101% in the experiment on UACC-62 melanoma (10 µM); 86.9% in the experiment with LOX IMVI melanoma (1 µM); 83.1% with LOX IMVI melanoma (10 µM). Also, the growth with SK-MEL-28 melanoma (1 µM) is 98.5%; in the experiment on SK-MEL-28 melanoma (10 µM), 93.3%.
